The record followed here is PubChem BioAssay (NCATS).

Inconclusive results are not listed. Unmarked numbers belong to inactive results. Active and inactive are the calls of the source. Calls come from the whole dose curve; as a rule, active = well fitted curve in the direction sought with a large enough effect; inconclusive = small, poorly fitted or top-dose-only effect, or another doubt; inactive = no such curve, though single readings can be large; an effect the other way counts as inactive or inconclusive.

Assay [1] deals with Cellular tumor antigen p53 (Homo sapiens) (UniProt P04637). As to the kind of experiment: Primary qHTS for small molecule compounds that upregulate eGFP-tagged delta133p53alpha (in N-terminal) cells. (AID 2060322).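 For activation: cells pre-induced with doxycycline then dosed without doxycycline; series mostly up to about 56 µM; 0% = DMSO vehicle and 100% = reference activator.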 Note: nearly all actives have a fitted effect of over 75% in size. Note: potency is the fitted concentration of half-maximal effect. The settings on record: NCI-H358 eGFP-delta133p53alpha fluorescence, 24 h; activation: active compounds read high. The gist of the method:
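NCI-H358 cells pre-induced 24 h with 10 ng/ml doxycycline for eGFP-delta133p53alpha, plated dox-free and exposed 24 h at 37C to titrated compounds. Fixed, Hoechst-stained; gated GFP peak intensity by laser scanning cytometry, normalized to DMSO (0%) and 57.5 uM 5-azacytidine (100%).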
A general note: Quantitative high-throughput screening tests each substance at several concentrations.

Assay [2] concerns the target Aldehyde dehydrogenase, mitochondrial (Homo sapiens) (UniProt P05091). As to the kind of experiment: qHTS for Inhibitors of the Aldehyde Dehydrogenase Family (ALDH2) Primary screen (AID 2061308).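 Note: plate controls were vehicle for no effect and reference inhibitor for full effect; nearly all actives have a fitted effect of over 55% in size.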
Assay [3] addresses Retinaldehyde dehydrogenase 3 (Homo sapiens) (UniProt P47895). As to the kind of experiment: qHTS for Inhibitors of the Aldehyde Dehydrogenase Family (ALDH1A3) Primary screen (AID 2061315).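 Note: plate controls were DMSO vehicle for no effect and reference inhibitor for full effect.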

Sequence of Cellular tumor antigen p53 (Homo sapiens) (P04637 whole entry, looked up): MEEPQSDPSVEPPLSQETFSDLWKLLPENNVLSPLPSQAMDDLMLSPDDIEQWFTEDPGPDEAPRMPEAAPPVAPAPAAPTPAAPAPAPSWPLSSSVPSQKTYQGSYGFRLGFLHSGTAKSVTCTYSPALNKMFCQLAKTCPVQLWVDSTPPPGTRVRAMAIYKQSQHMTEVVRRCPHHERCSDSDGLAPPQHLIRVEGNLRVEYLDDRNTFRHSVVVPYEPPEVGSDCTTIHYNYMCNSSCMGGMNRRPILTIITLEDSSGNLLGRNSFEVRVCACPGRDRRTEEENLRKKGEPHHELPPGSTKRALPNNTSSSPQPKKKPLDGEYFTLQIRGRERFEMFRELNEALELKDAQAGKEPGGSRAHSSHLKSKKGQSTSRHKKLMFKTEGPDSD

With `COc1ccccc1[C@@H]1C2=C(CC(C)(C)CC2=O)Nc2n[nH]c(C(F)(F)F)c21`, the activation in assay [1] is 9.67%. The Potency result in assay [2] and in assay [3] was “inactive” each time.
With `C=CC1(C)C=C2CCC3C(C)(C)C(O[C@@H]4O[C@@H](CO)[C@H](O)[C@H]4O)CCC3(C)C2CC1O[C@@H]1O[C@H](C)[C@H](O)[C@H](O)[C@H]1O` (some centres not stated), the activation in assay [1] is 0.763%. In addition, the Potency result in assay [2] and in assay [3] was “inactive” each time.
With `Cc1ccc(-c2ncc[nH]2)cc1NC(=O)c1ccc(OCc2ccccn2)cc1`, the activation in assay [1] is -2.86%. Moreover, the Potency result in assay [2] and in assay [3] was “inactive” each time.
For the molecule `COC(=O)C1=CO[C@@H](O[C@@H]2O[C@H](CO)[C@@H](O)[C@H](O)[C@H]2O)[C@H]2[C@@H]1C=C[C@]21C=C([C@H](C)OC(=O)/C=C/c2ccc(O)cc2)C(=O)O1`, the Potency in assay [1] is 2510 nM (active). Moreover, the Potency entry in assay [2] and in assay [3] was “inactive” in each case.
For the molecule `O=C(/C=C/c1ccc(O)cc1)OC[C@H]1O[C@H](O[C@@]2(CO)O[C@@H](CO)[C@H](O)[C@H]2O)[C@H](O)[C@@H](O)[C@@H]1O`, the activation in assay [1] is 6.25%. Besides, the Potency result in assay [2] and in assay [3] was “inactive” in each case.
`C=C1C(OC2OC(CO)C(O)C(O)C2O)CC2C(C)(C)C(O)CCC2(C)C1CC/C(C)=C\COC(=O)CC(=O)O` (configuration not stated): in assay [1], the activation is 0.763%. For the same molecule, the Potency result in assay [2] and in assay [3] was “inactive” throughout.
Take `O=C(O)c1cccc(CN2C(=O)/C(=C(\c3ccccc3)c3ccc(Cl)cc3)c3ccccc32)c1`: the activation in assay [1] was -4.46%. Also, the Potency result in assay [2] and in assay [3] was “inactive” throughout.
Turning to `C=C1C(=O)OC2C=C(C)CC/C=C(\CO)CC(O)C12` (configuration not stated), the activation in assay [1] was 9.92%. Also, the Potency result in assay [2] and in assay [3] was “inactive” each time.
Regarding `COC1C(OC(=O)/C=C/C=C/C=C/C=C/C(=O)O)CCC2(CO2)C1C1(C)OC1CC=C(C)C` (configuration not stated), in assay [1], the activation is 10.7%. Further, the Potency entry in assay [2] and in assay [3] was “inactive” throughout.
